Assay results published in PubChem BioAssay (EPA / NIEHS).
Values joined by “and” are separate entries in the source; they are usually repeats but may differ in a detail not shown here. Equal values may be shown once. A structure can be active in one record and inactive in another. Active and inactive are the calls of the source. How the source made its calls: active means hit-call score of the fitted dose curve at least 0.9, where 1 is the maximum; inactive means score below 0.9.

Tests used:
[1] = read-out: Plasminogen activator inhibitor-1 (PAI1), SERPINE1 (gene 5054); experiment: BSK_MyoF_PAI1: BioMAP Diversity Plus: MyoF Assay for Plasminogen activator inhibitor-1 (PAI1) Biomarker Activity (AID 2284256); conditions: primary human lung fibroblasts;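 on outcome: PAI-1 read 24 h after compound addition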
Procedure, shortened: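 Primary human lung fibroblasts treated with chemical for 24 h; PAI-1 levels quantified by ELISA relative to DMSO. Cytotoxicity was assessed in parallel cultures by SRB total-protein staining (0.1% SRB after 10% TCA fixation, 560 nm).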

[2] = read-out: Interleukin-8 (IL8), CXCL8 (gene 3576); experiment: BSK_MyoF_IL8: BioMAP Diversity Plus: MyoF Assay for Interleukin-8 (IL8) Biomarker Activity (AID 2284261); conditions: primary human lung fibroblasts
Procedure, shortened: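 Human lung fibroblast (MyoF system) cultures dosed for 24 h, then IL-8 measured by ELISA. Response taken relative to DMSO; parallel SRB total-protein staining for cytotoxicity.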

[3] = read-out: Plasminogen activator inhibitor-1 (PAI1), SERPINE1 (gene 5054); experiment: BSK_KF3CT_PAI1: BioMAP Diversity Plus: KF3CT Assay for Plasminogen activator inhibitor-1 (PAI1) Biomarker Activity (AID 2284252); conditions: primary human keratinocytes with fibroblasts
Procedure, shortened: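 ELISA read-out of PAI-1 taken 24 h after chemical treatment of a human skin primary co-culture of keratinocytes and foreskin fibroblasts. Increases over DMSO-treated wells defined activity.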

[4] = read-out: Monocyte Chemoattractant Protein-1 (MCP1), CCL2 (gene 6347); experiment: BSK_IMphg_MCP1: BioMAP Diversity Plus: IMphg Assay for Monocyte Chemoattractant Protein-1 (MCP1) Biomarker Activity (AID 2284253); conditions: primary human endothelial cells with macrophages
Procedure, shortened: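 Human venular endothelial cells co-cultured with macrophages; MCP-1 measured by ELISA 24 hours post-dose and fitted against DMSO. Cytotoxicity monitored by SRB total-protein staining in parallel cultures.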

[5] = read-out: Interleukin-8 (IL8), CXCL8 (gene 3576); experiment: BSK_KF3CT_IL8: BioMAP Diversity Plus: KF3CT Assay for Interleukin-8 (IL8) Biomarker Activity (AID 2284254); conditions: primary human keratinocytes with fibroblasts
Procedure, shortened: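 Human keratinocyte/foreskin fibroblast co-culture dosed 24 h; IL-8 measured by ELISA relative to DMSO. Parallel cultures stained with SRB for total protein to flag cytotoxicity.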

[6] = read-out: Macrophage Inflammatory Protein-1 Alpha (MIP1a), CCL3 (gene 6348); experiment: BSK_IMphg_MIP1a: BioMAP Diversity Plus: IMphg Assay for Macrophage Inflammatory Protein-1 Alpha (MIP1a) Biomarker Activity (AID 2284255); conditions: primary human endothelial cells with macrophages
Procedure, shortened: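 Co-culture of human venular endothelial cells and macrophages exposed to compounds for 24 h; MIP-1a measured by ELISA relative to DMSO. Cytotoxicity assessed in parallel cultures by sulforhodamine B total-protein staining at 560 nm.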

CD69, CD69 (gene 969) = experiment: BSK_IMphg_CD69: BioMAP Diversity Plus: IMphg Assay for CD69 Biomarker Activity (AID 2284257); conditions: primary human endothelial cells with macrophages
Procedure, shortened: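 Human venular endothelial cells co-cultured with macrophages; CD69 quantified by ELISA 24 h after compound addition. Activity fitted in the positive direction relative to DMSO baseline; cytotoxicity tracked in parallel cultures via SRB total-protein staining.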

[7] = read-out: Eotaxin 3, CCL26 (gene 10344); experiment: BSK_BF4T_Eotaxin3: BioMAP Diversity Plus: BF4T Assay for Eotaxin 3 Biomarker Activity (AID 2284258); conditions: primary human bronchial epithelial cells with fibroblasts
Procedure, shortened: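 Co-culture of human bronchial epithelial cells and dermal fibroblasts, exposed to chemicals for 24 h versus DMSO. Eotaxin-3 quantified by ELISA; cytotoxicity checked in parallel cultures by sulforhodamine B total-protein staining.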

[8] = read-out: Intercellular Adhesion Molecule 1 (ICAM1), ICAM1 (gene 3383); experiment: BSK_BF4T_ICAM1: BioMAP Diversity Plus: BF4T Assay for Intercellular Adhesion Molecule 1 (ICAM1) Biomarker Activity (AID 2284260); conditions: primary human bronchial epithelial cells with fibroblasts
Procedure, shortened: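 Co-culture of human bronchial epithelial cells and dermal fibroblasts exposed 24 h to chemical; cell-surface ICAM-1 quantified by ELISA. Parallel SRB total-protein staining assessed cytotoxicity; activity fitted relative to DMSO.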

[9] = read-out: Interleukin-8 (IL8), CXCL8 (gene 3576); experiment: BSK_BF4T_IL8: BioMAP Diversity Plus: BF4T Assay for Interleukin-8 (IL8) Biomarker Activity (AID 2284263); conditions: primary human bronchial epithelial cells with fibroblasts
Procedure, shortened: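 Human bronchial epithelial cells with dermal fibroblasts co-culture; IL-8 measured by ELISA 24 hours after dosing, fitted vs DMSO. Cytotoxicity tracked in parallel cultures by SRB total-protein staining.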

## CCOP(=S)(NC(C)C)Oc1ccccc1C(=O)OC(C)C (configuration not stated)
[1]
  outcome: inactive
[2]
  outcome: inactive

## CC(C)Nc1ccc(Nc2ccccc2)cc1
[1]
  AC50: 30.6 µM (active)
[2]
  outcome: inactive

## ClC(Cl)=C(c1ccc(Cl)cc1)c1ccccc1Cl
[1]
  AC50: 9.39 µM (active)
[2]
  AC50: 9.75 µM (active)

## CCOP(=S)(OCC)SCSc1ccc(Cl)cc1
[1]
  AC50: 3.97 µM (active)
[2]
  outcome: inactive

## N#Cc1c(-c2ccc(Cl)cc2)[nH]c(C(F)(F)F)c1Br
[1]
  AC50: 20 µM (active)
[2]
  AC50: 0.17 µM (active)

## O=S1(=O)OCC2C(CO1)C1(Cl)C(Cl)=C(Cl)C2(Cl)C1(Cl)Cl (configuration not stated)
[1]
  outcome: inactive
[2]
  outcome: inactive

## O=C(O)C(F)(OC(F)(F)C(F)(F)C(F)(F)F)C(F)(F)F (configuration not stated)
[3]
  outcome: inactive
[4]
  outcome: inactive
[5]
  outcome: inactive
[6]
  outcome: inactive
[1]
  outcome: inactive
CD69, CD69 (gene 969)
  outcome: inactive
[7]
  outcome: inactive
[8]
  outcome: inactive
[2]
  outcome: inactive
[9]
  outcome: inactive

## OCC(F)(F)OC(F)(F)C(F)(F)OC(F)(F)C(F)(F)OC(F)(F)F
[3]
  AC50: 43.8 µM (active) and 44 µM (active)
[4]
  AC50: 45.6 µM (active)
  outcome: inactive
[5]
  AC50: 46.5 µM (active) and 50.9 µM (active)
[6]
  AC50: 21.2 µM (active)
  outcome: inactive
[1]
  AC50: 20.9 µM (active)
  outcome: inactive
CD69, CD69 (gene 969)
  AC50: 48.6 µM (active) and 7.29 µM (active)
[7]
  AC50: 49.2 µM (active)
  outcome: inactive
[8]
  outcome: inactive
[2]
  outcome: inactive
[9]
  AC50: 42.8 µM (active) and 39.6 µM (active)

## CCOP(=S)(OCC)SCS(=O)(=O)CC
[1]
  outcome: inactive
[2]
  outcome: inactive

## C=CC(=O)OCC(F)(F)C(F)F
[3]
  outcome: inactive
[4]
  outcome: inactive
[5]
  outcome: inactive
[6]
  outcome: inactive
[1]
  outcome: inactive
CD69, CD69 (gene 969)
  outcome: inactive
[7]
  outcome: inactive
[8]
  AC50: 13.9 µM (active) and 22.8 µM (active)
[2]
  outcome: inactive
[9]
  outcome: inactive

## FC(F)(F)C(F)(C(F)(F)F)C(F)(F)C(F)(F)CC1CO1 (configuration not stated)
[3]
  outcome: inactive
[4]
  outcome: inactive
[5]
  outcome: inactive
[6]
  outcome: inactive
[1]
  outcome: inactive
CD69, CD69 (gene 969)
  outcome: inactive
[7]
  outcome: inactive
[8]
  outcome: inactive
[2]
  outcome: inactive
[9]
  outcome: inactive

## CCCCOCCOP(=O)(OCCOCCCC)OCCOCCCC
[1]
  AC50: 0.0918 µM (active)
[2]
  outcome: inactive

## Nc1ccc([N+](=O)[O-])cc1Cl
[1]
  outcome: inactive
[2]
  outcome: inactive

## CCCCC(CC)COP(=O)(Oc1ccccc1)Oc1ccccc1 (configuration not stated)
[1]
  AC50: 16 µM (active)
[2]
  AC50: 0.145 µM (active)

## NC(=O)C(F)(F)C(F)(F)F
[3]
  outcome: inactive
[4]
  outcome: inactive
[5]
  outcome: inactive
[6]
  outcome: inactive
[1]
  outcome: inactive
CD69, CD69 (gene 969)
  outcome: inactive
[7]
  outcome: inactive
[8]
  outcome: inactive
[2]
  outcome: inactive
[9]
  outcome: inactive

## Cc1ccc2c(c1N)C(=O)c1ccccc1C2=O
[1]
  outcome: inactive
[2]
  outcome: inactive

## CC(Cl)CN(C)C (configuration not stated)
[1]
  AC50: 0.016 µM (active)
[2]
  outcome: inactive

## OCC(F)(F)OC(F)(F)C(F)(F)OC(F)(F)CO
[3]
  outcome: inactive
[4]
  outcome: inactive
[5]
  outcome: inactive
[6]
  outcome: inactive
[1]
  outcome: inactive
CD69, CD69 (gene 969)
  outcome: inactive
[7]
  outcome: inactive
[8]
  outcome: inactive
[2]
  outcome: inactive
[9]
  outcome: inactive

## C=CC(=O)OCC(CC)(COC(=O)C=C)COC(=O)C=C
[1]
  AC50: 2.7 µM (active)
[2]
  AC50: 5.17 µM (active)

## O=C(O)C(F)(F)OC(F)(F)C(F)(F)OC(F)(F)C(=O)O
[3]
  outcome: inactive
[4]
  outcome: inactive
[5]
  outcome: inactive
[6]
  outcome: inactive
[1]
  outcome: inactive
CD69, CD69 (gene 969)
  outcome: inactive
[7]
  outcome: inactive
[8]
  outcome: inactive
[2]
  outcome: inactive
[9]
  outcome: inactive

## CCCCC(CC)COC(=O)c1c(Br)c(Br)c(Br)c(Br)c1C(=O)OCC(CC)CCCC (configuration not stated)
[1]
  outcome: inactive
[2]
  outcome: inactive

## CC(C)(C)c1ccccc1OP(=O)(Oc1ccccc1)Oc1ccccc1
[1]
  AC50: 20 µM (active)
[2]
  outcome: inactive

## COP(=O)(O)OC
[1]
  outcome: inactive
[2]
  outcome: inactive

## O=P(OCC(Br)CBr)(OCC(Br)CBr)OCC(Br)CBr (configuration not stated)
[1]
  outcome: inactive
[2]
  outcome: inactive

## N#Cc1cc([N+](=O)[O-])ccc1N
[1]
  outcome: inactive
[2]
  outcome: inactive

## COP(N)(=S)OC
[1]
  outcome: inactive
[2]
  outcome: inactive

## CCOP(=S)(OCC)SCn1nnc2ccccc2c1=O
[1]
  outcome: inactive
[2]
  outcome: inactive

## O=C(O)C(F)(F)C(F)(F)C(=O)O
[3]
  outcome: inactive
[4]
  outcome: inactive
[5]
  outcome: inactive
[6]
  outcome: inactive
[1]
  outcome: inactive
CD69, CD69 (gene 969)
  outcome: inactive
[7]
  outcome: inactive
[8]
  outcome: inactive
[2]
  outcome: inactive
[9]
  outcome: inactive

## OCC(F)(F)OC(F)(F)C(F)(F)OC(F)(F)C(F)(F)OC(F)(F)CO
[3]
  outcome: inactive
[4]
  AC50: 7.09 µM (active)
  outcome: inactive
[5]
  outcome: inactive
[6]
  outcome: inactive
[1]
  outcome: inactive
CD69, CD69 (gene 969)
  outcome: inactive
[7]
  outcome: inactive
[8]
  AC50: 26.9 µM (active)
  outcome: inactive
[2]
  outcome: inactive
[9]
  outcome: inactive

## c1ccc2c(c1)sc1ccccc12
[1]
  outcome: inactive
[2]
  outcome: inactive

## O=S(=O)(F)C(F)(F)C(F)(F)C(F)(F)C(F)(F)C(F)(F)C(F)(F)C(F)(F)C(F)(F)F
[3]
  outcome: inactive
[4]
  outcome: inactive
[5]
  outcome: inactive
[6]
  outcome: inactive
[1]
  outcome: inactive
CD69, CD69 (gene 969)
  outcome: inactive
[7]
  outcome: inactive
[8]
  outcome: inactive
[2]
  outcome: inactive
[9]
  outcome: inactive

## CCOP(=S)(S)OCC
[1]
  outcome: inactive
[2]
  outcome: inactive

## O=c1ssc(Cl)c1Cl
[1]
  AC50: 11.1 µM (active)
[2]
  outcome: inactive

## O=C(O)C=CC(F)(C(F)(F)F)C(F)(F)F
[3]
  outcome: inactive
[4]
  outcome: inactive
[5]
  outcome: inactive
[6]
  outcome: inactive
[1]
  outcome: inactive
CD69, CD69 (gene 969)
  outcome: inactive
[7]
  outcome: inactive
[8]
  outcome: inactive
[2]
  outcome: inactive
[9]
  outcome: inactive

## COP(=O)(CCC(=O)NCO)OC
[3]
  outcome: inactive
[5]
  outcome: inactive

## Cc1c([N+](=O)[O-])cc2c(c1[N+](=O)[O-])C(C)(C)CC2(C)C
[1]
  outcome: inactive
[2]
  outcome: inactive

## CC(O)C(F)(F)C(F)(F)F (configuration not stated)
[3]
  outcome: inactive
[4]
  outcome: inactive
[5]
  outcome: inactive
[6]
  outcome: inactive
[1]
  outcome: inactive
CD69, CD69 (gene 969)
  outcome: inactive
[7]
  outcome: inactive
[8]
  outcome: inactive
[2]
  outcome: inactive
[9]
  outcome: inactive

## O=C(O)C(F)(F)OC(F)(F)C(F)(F)OC(F)(F)F
[3]
  outcome: inactive
[4]
  outcome: inactive
[5]
  outcome: inactive
[6]
  outcome: inactive
[1]
  outcome: inactive
CD69, CD69 (gene 969)
  outcome: inactive
[7]
  outcome: inactive
[8]
  outcome: inactive
[2]
  outcome: inactive
[9]
  outcome: inactive

## COC(=O)C(F)(F)C(F)(F)OC(F)(C(F)(F)F)C(F)(F)OC(F)=C(F)F (configuration not stated)
[3]
  outcome: inactive
[4]
  outcome: inactive
[5]
  outcome: inactive
[6]
  outcome: inactive
[1]
  outcome: inactive
CD69, CD69 (gene 969)
  outcome: inactive
[7]
  outcome: inactive
[8]
  outcome: inactive
[2]
  AC50: 1.29 µM (active)
  outcome: inactive
[9]
  outcome: inactive
